Assay results as given in PubChem BioAssay (EPA / NIEHS).
Inconclusive results are not listed. Activity calls are given as the source filed them. Rule for the calls, unless noted: active = hit-call score of the fitted dose curve at least 0.9, where 1 is the maximum; inconclusive = response in the unintended direction; inactive = score below 0.9.

Assays:
[1] = ATG_TCF_b_cat_CIS: Attagene CIS-FACTORIAL HepG2 Assay for human T-Cell-Factor with beta-catenin (TCF/b-cat) (AID 2282965; active = hit-call score of the fitted dose curve at least 0.9, where 1 is the maximum; inactive = score below 0.9); conditions: HepG2 TCF/beta-catenin cis-reporter transcription, actives raise or lower the signal
In short: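 Endogenous transcription factor activity is captured through cis-promoter reporter constructs transiently introduced into human HepG2 liver cells. Induced reporter mRNA is measured after 24 h and fitted bidirectionally relative to DMSO.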

[2] = ATG_TAL_CIS: Attagene CIS-FACTORIAL HepG2 Assay for human TAL Basal Promoter (AID 2282966; active = hit-call score of the fitted dose curve at least 0.9, where 1 is the maximum; inactive = score below 0.9;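 note: background control endpoint measuring basal TAL promoter reporter mRNA not a specific factor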); conditions: HepG2 Attagene cis-factorial TAL promoter reporter; actives raise or lower the signal
In short: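 Human hepatoma HepG2 cells, transfected with promoter-regulated reporter units, were treated 24 h. Reporter transcript levels, measured through RT-PCR and capillary electrophoresis, were fitted for gain or loss relative to DMSO.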

[3] = ATG_TGFb_CIS: Attagene CIS-FACTORIAL HepG2 Assay for human Transforming Growth Factor (TGF) (AID 2282967; active = hit-call score of the fitted dose curve at least 0.9, where 1 is the maximum; inactive = score below 0.9); conditions: HepG2 Attagene CIS TGFb reporter, mRNA transcription; actives raise or lower the signal
In short: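 Readout: fluorescently labeled reporter cDNA fragments resolved by capillary electrophoresis after RT-PCR. Transfected HepG2 cells dosed for 24 h; endogenous TF activity at TGFB1-linked cis element; gain or loss fitted relative to DMSO.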

[4] = ATG_VDRE_CIS: Attagene CIS-FACTORIAL HepG2 Assay for human Vitamin D Receptor Element (VDRE) (AID 2282968; active = hit-call score of the fitted dose curve at least 0.9, where 1 is the maximum; inactive = score below 0.9); conditions: HepG2 VDRE cis-reporter transcription, actives raise or lower the signal
In short: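 Readout is VDRE-driven reporter mRNA reflecting endogenous factor activity in human HepG2 cells, sampled 24 h post-dose. Quantification used labelled RT-PCR products separated by capillary electrophoresis; bidirectional analysis relative to DMSO.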

[5] = molecular target: Estrogen receptor (Homo sapiens) (UniProt P03372); assay: ATG_ERa_TRANS: Attagene TRANS-FACTORIAL HepG2 Assay for human Estrogen Receptor alpha (ERa) (AID 2282970); conditions: HepG2 Attagene TRANS ERa GAL4 reporter, mRNA
In short: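 Signal derives from fluorescence of labelled reporter PCR fragments separated by capillary electrophoresis. HepG2 cells transiently carrying multiple GAL4-UAS reporter units were treated 24 hours, and induction above DMSO baseline was fitted as activity.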

[6] = molecular target: Steroid hormone receptor ERR1 (Homo sapiens) (UniProt P11474); assay: ATG_ERRa_TRANS: Attagene TRANS-FACTORIAL HepG2 Assay for human Estrogen-Related Receptor alpha (ERRa) (AID 2282971); conditions: HepG2 Attagene TRANS reporter, ERRa transactivation
In short: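 Signal gain relative to DMSO for an ERRa-Gal4 chimeric receptor, read as reporter mRNA by RT-PCR/capillary electrophoresis. Human HepG2 liver cells, transient multiplex reporter transfection, 24 h chemical exposure.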

[7] = molecular target: X-box-binding protein 1 (Homo sapiens) (UniProt P17861); assay: ATG_Xbp1_CIS: Attagene CIS-FACTORIAL HepG2 Assay for human X-box Binding Protein 1 (XBP1) (AID 2282972; active = hit-call score of the fitted dose curve at least 0.9, where 1 is the maximum; inactive = score below 0.9); conditions: HepG2 XBP1 cis-element reporter, Attagene multiplex; actives raise or lower the signal
In short: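 Changes in reporter transcript abundance, read by RT-PCR and capillary electrophoresis, reflect endogenous transcription factor activity. Transfected HepG2 cells received compound for 24 hours; DMSO defined baseline for bidirectional analysis.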

[8] = ATG_GAL4_TRANS: Attagene TRANS-FACTORIAL HepG2 Assay for GAL4 (Internal Marker) (AID 2282976); conditions: HepG2 Attagene TRANS GAL4 internal marker reporter
In short: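 Liver HepG2 line bearing multiplexed GAL4-UAS reporter constructs; 24 h chemical treatment. Transcripts were quantified as fluorescent fragments on capillary electrophoresis after RT-PCR and HpaI cut, with activity fitted upward from DMSO.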

[9] = molecular target: Oxysterols receptor LXR-beta (Homo sapiens) (UniProt P55055); assay: ATG_LXRb_TRANS: Attagene TRANS-FACTORIAL HepG2 Assay for human Liver X Receptor beta (LXRb) (AID 2282981); conditions: HepG2 Attagene TRANS GAL4-LXRb reporter, mRNA
In short: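 After 24 h chemical treatment of transfected HepG2 cells carrying exogenous NR-Gal4 chimeras, reporter mRNA was quantified by fluorescent RT-PCR and capillary electrophoresis; activity taken as increase over DMSO controls.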

[10] = ATG_M_06_TRANS: Attagene TRANS-FACTORIAL HepG2 Assay for M06 Transcription Factor (Internal Marker) (AID 2282983); conditions: HepG2 Attagene TRANS M06 internal marker reporter
In short: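 Multi-reporter-transfected HepG2, 24 h treatment; reporter transcripts quantified via RT-PCR, primer-extension labelling and CE. DMSO-normalized gain-of-signal fit.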

[11] = molecular target: Transcriptional activator Myb (Homo sapiens) (UniProt P10242); assay: ATG_Myb_CIS: Attagene CIS-FACTORIAL HepG2 Assay for human Myeloblastosis (Myb) Proto-Oncogene Transcription Factor (AID 2282986; active = hit-call score of the fitted dose curve at least 0.9, where 1 is the maximum; inactive = score below 0.9); conditions: HepG2 Attagene CIS-FACTORIAL Myb reporter transcription; actives raise or lower the signal
In short: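 Reporter mRNA is quantified by RT-PCR and capillary electrophoresis 24 h after dosing HepG2 cells transfected with cis-regulated reporter units, which track endogenous transcription factor activity. Gain and loss of signal are fitted versus DMSO baseline.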

[12] = molecular target: Nuclear receptor subfamily 1 group I member 3 (Homo sapiens) (UniProt Q14994); assay: ATG_CAR_TRANS: Attagene TRANS-FACTORIAL HepG2 Assay for human Constitutive Androstane Receptor (CAR) (AID 2282969); conditions: HepG2 Attagene TRANS-FACTORIAL CAR reporter;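 note: activators raise reporter mRNA above DMSO so AC50 marks induction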
In short: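 Signal is reporter mRNA induction relative to DMSO, measured 24 h after dosing by RT-PCR with fluorescent primer extension and capillary electrophoresis. Human HepG2 liver cells carried transiently transfected chimeric NR-Gal4/GAL4-UAS reporter constructs.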

[13] = molecular target: Hepatocyte nuclear factor 4-alpha (Homo sapiens) (UniProt P41235); assay: ATG_HNF4a_TRANS: Attagene TRANS-FACTORIAL HepG2 Assay for human Hepatocyte Nuclear Factor 4 alpha (HNF4a) (AID 2282982); conditions: HepG2 HNF4a transactivation reporter, mRNA readout
In short: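 Activity of an exogenous HNF4a–Gal4 fusion scored as induced GAL4-UAS reporter transcripts after 24 h chemical exposure of transfected human HepG2 cells. Read-out via RT-PCR with 6-FAM labelling and capillary electrophoresis; rise over DMSO baseline.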

[14] = molecular target: Nuclear receptor subfamily 4 group A member 2 (Homo sapiens) (UniProt P43354); assay: ATG_NURR1_TRANS: Attagene TRANS-FACTORIAL HepG2 Assay for human Nuclear Receptor Related Protein 1 (NURR1) (AID 2282985); conditions: HepG2 Attagene TRANS reporter, mRNA readout
In short: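 Reporter transcript induction, measured by RT-PCR with fluorescent labelling, HpaI digestion and capillary electrophoresis, after 24 hr dosing of human HepG2 cells transiently expressing an exogenous NR-Gal4 fusion with GAL4-UAS-driven reporters; DMSO as baseline.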

[15] = molecular target: Bile acid receptor (Homo sapiens) (UniProt Q96RI1); assay: ATG_FXR_TRANS: Attagene TRANS-FACTORIAL HepG2 Assay for Farnesoid X Receptor (FXR) (AID 2282979); conditions: HepG2 Attagene TRANS FXR-GAL4 reporter transcription;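 note: hits raise reporter mRNA above DMSO so AC50 marks FXR activation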
In short: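 After 24 h chemical treatment of transfected HepG2 cells, GAL4-UAS reporter transcripts driven by an exogenous FXR-GAL4 fusion were measured by RT-PCR and capillary electrophoresis. Increases over DMSO were fitted.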

[16] = ATG_M_32_TRANS: Attagene TRANS-FACTORIAL HepG2 Assay for M32 Transcription Factor (Internal Marker) (AID 2282984); conditions: HepG2 Attagene TRANS M32 internal marker reporter
In short: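 Internal background reporter in transfected HepG2: after 24 h chemical exposure, RNA reverse-transcribed, reporter cDNA amplified, fluorescently labelled and HpaI-cut, then sized by capillary electrophoresis. Gain of signal fitted against DMSO control.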

[17] = molecular target: Estrogen-related receptor gamma (Homo sapiens) (UniProt P62508); assay: ATG_ERRg_TRANS: Attagene TRANS-FACTORIAL HepG2 Assay for human Estrogen-Related Receptor gamma (ERRg) (AID 2282977); conditions: HepG2 Attagene TRANS reporter, ERRg transactivation;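 note: hits increase reporter signal over DMSO so potencies reflect activators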
In short: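 Exogenous NR-Gal4 chimera activity measured as reporter transcript induction after 24 h in transiently transfected HepG2 cells. RNA reverse-transcribed, PCR-amplified, 6-FAM-labelled and resolved by capillary electrophoresis; increase over DMSO baseline.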

[18] = molecular target: Oxysterols receptor LXR-alpha (Homo sapiens) (UniProt Q13133); assay: ATG_LXRa_TRANS: Attagene TRANS-FACTORIAL HepG2 Assay for human Liver X Receptor alpha (LXRa) (AID 2282980); conditions: HepG2 Attagene TRANS reporter, LXRa transactivation
In short: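 In this multiplexed TRANS system, compounds act on HepG2 cells carrying GAL4-UAS reporter units and a receptor-GAL4 fusion for 24 h. Induced reporter RNA is amplified, fluorescently labelled and sized by capillary electrophoresis, with DMSO as baseline.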

[19] = ATG_M_19_TRANS: Attagene TRANS-FACTORIAL HepG2 Assay for M19 Transcription Factor (Internal Marker) (AID 2282974); conditions: HepG2 Attagene TRANS-FACTORIAL M19 internal marker reporter
In short: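 Background-control readout: after 24 h chemical exposure of transfected HepG2 carrying GAL4-driven reporter units, RNA was reverse-transcribed, amplified, fluorescently labeled and sized by capillary electrophoresis; gain-of-signal fit against DMSO.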

[20] = molecular target: Glucocorticoid receptor (Homo sapiens) (UniProt P04150); assay: ATG_GR_TRANS: Attagene TRANS-FACTORIAL HepG2 Assay for human Glucocorticoid Receptor (GR) (AID 2282978); conditions: HepG2 Attagene TRANS GR reporter, mRNA transcription;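 note: activators score as hits since higher reporter transcript over DMSO is fitted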
In short: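 Readout is reporter transcript from a chimeric GR-Gal4 acting on GAL4-UAS in transfected human HepG2 liver cells after 24 h exposure, quantified by RT-PCR and capillary electrophoresis. Activation fitted upward against DMSO.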

Measured: AC50

Sequence of Oxysterols receptor LXR-alpha (Homo sapiens) (Q13133 whole entry, looked up, the tested form may be a part): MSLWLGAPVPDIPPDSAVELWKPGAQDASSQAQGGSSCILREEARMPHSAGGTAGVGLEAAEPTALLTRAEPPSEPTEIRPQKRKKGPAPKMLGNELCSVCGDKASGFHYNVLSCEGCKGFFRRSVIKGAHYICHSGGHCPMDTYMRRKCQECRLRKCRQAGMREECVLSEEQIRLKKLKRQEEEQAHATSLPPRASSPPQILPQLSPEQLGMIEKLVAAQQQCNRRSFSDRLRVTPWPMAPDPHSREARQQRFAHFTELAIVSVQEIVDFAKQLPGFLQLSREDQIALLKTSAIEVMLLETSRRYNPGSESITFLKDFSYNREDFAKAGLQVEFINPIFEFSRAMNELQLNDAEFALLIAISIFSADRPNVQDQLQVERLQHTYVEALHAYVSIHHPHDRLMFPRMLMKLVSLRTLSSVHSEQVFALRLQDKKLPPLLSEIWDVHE
Sequence of X-box-binding protein 1 (Homo sapiens) (P17861 whole entry, looked up): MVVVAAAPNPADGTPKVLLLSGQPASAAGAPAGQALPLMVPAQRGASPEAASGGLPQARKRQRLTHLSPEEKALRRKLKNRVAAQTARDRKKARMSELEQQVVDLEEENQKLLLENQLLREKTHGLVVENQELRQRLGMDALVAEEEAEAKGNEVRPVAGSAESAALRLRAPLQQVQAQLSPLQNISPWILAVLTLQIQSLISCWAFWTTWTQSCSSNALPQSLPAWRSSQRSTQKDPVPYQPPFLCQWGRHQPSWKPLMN
Sequence of Estrogen receptor (Homo sapiens) (P03372 whole entry, looked up, the tested form may be a part): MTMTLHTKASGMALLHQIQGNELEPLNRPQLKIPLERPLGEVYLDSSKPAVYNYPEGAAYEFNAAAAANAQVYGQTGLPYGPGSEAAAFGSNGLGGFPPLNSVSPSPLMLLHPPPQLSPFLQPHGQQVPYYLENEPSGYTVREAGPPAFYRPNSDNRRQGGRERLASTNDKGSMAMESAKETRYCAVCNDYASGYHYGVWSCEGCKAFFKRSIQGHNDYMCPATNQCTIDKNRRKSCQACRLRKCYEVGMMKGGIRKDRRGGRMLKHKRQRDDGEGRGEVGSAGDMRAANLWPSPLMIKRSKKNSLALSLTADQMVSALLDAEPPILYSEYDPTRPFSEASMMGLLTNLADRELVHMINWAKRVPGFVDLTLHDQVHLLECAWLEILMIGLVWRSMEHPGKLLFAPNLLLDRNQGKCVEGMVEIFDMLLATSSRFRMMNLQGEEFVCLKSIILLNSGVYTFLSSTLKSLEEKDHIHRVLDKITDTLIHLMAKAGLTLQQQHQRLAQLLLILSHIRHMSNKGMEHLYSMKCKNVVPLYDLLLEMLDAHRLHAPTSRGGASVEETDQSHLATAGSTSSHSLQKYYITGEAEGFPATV
Sequence of Estrogen-related receptor gamma (Homo sapiens) (P62508 whole entry, looked up, the tested form may be a part): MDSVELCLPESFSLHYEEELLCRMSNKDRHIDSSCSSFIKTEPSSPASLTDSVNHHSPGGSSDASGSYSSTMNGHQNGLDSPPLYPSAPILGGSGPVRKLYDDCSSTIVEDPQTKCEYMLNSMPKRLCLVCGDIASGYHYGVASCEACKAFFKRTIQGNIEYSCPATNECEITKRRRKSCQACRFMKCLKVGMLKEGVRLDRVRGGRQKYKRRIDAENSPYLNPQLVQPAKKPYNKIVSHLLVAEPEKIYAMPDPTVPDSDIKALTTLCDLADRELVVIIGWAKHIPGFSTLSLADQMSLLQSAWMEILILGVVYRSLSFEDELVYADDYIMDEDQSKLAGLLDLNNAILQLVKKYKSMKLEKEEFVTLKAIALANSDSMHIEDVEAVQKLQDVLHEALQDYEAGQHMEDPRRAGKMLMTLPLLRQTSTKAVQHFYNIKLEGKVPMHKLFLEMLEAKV
Sequence of Glucocorticoid receptor (Homo sapiens) (P04150 whole entry, looked up, the tested form may be a part): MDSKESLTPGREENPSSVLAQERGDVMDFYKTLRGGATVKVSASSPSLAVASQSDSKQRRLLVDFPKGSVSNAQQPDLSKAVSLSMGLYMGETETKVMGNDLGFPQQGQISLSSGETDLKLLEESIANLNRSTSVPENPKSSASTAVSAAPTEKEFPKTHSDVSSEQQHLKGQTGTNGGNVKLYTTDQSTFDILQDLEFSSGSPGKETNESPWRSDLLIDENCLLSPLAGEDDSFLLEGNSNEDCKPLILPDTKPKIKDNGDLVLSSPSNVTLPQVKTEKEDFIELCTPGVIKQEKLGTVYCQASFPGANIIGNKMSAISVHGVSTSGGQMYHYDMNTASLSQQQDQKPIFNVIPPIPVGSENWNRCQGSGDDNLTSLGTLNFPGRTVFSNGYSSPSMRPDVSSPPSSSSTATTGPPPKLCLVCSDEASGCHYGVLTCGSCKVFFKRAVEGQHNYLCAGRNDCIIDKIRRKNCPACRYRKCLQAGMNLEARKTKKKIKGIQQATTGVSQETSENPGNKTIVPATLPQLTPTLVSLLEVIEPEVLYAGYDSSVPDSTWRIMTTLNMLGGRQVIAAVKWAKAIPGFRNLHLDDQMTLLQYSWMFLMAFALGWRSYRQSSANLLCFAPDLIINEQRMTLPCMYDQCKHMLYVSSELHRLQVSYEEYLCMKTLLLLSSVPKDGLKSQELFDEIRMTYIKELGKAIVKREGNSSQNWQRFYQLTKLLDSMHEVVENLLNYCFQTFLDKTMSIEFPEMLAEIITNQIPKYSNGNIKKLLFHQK
Sequence of Steroid hormone receptor ERR1 (Homo sapiens) (P11474 whole entry, looked up, the tested form may be a part): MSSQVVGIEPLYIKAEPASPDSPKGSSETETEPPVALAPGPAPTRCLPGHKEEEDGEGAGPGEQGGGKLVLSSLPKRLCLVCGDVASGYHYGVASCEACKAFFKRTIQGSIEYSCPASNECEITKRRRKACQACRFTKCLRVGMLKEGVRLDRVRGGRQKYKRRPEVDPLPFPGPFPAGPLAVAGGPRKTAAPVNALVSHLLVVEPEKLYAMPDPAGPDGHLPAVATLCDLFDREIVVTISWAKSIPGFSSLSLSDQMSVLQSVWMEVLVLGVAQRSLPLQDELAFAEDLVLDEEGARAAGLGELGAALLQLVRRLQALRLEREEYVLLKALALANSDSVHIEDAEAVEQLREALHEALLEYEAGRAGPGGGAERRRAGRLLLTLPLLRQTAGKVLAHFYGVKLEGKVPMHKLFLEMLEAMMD
Sequence of Nuclear receptor subfamily 4 group A member 2 (Homo sapiens) (P43354 whole entry, looked up, the tested form may be a part): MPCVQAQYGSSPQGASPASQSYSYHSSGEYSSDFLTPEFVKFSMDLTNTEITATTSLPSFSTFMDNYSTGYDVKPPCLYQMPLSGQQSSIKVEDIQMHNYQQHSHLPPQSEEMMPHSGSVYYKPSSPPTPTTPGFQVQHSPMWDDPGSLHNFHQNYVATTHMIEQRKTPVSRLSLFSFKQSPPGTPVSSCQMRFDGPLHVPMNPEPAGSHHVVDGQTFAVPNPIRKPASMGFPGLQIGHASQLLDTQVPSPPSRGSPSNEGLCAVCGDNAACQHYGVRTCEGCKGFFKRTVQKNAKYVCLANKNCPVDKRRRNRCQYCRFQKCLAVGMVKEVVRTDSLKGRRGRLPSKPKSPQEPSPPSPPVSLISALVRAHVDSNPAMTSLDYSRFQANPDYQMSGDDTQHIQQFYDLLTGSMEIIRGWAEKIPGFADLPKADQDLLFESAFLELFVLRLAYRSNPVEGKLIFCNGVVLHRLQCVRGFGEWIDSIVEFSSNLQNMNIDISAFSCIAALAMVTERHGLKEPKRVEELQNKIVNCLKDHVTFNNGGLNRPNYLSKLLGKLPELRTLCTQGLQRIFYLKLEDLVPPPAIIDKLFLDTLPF
Sequence of Transcriptional activator Myb (Homo sapiens) (P10242 whole entry, looked up): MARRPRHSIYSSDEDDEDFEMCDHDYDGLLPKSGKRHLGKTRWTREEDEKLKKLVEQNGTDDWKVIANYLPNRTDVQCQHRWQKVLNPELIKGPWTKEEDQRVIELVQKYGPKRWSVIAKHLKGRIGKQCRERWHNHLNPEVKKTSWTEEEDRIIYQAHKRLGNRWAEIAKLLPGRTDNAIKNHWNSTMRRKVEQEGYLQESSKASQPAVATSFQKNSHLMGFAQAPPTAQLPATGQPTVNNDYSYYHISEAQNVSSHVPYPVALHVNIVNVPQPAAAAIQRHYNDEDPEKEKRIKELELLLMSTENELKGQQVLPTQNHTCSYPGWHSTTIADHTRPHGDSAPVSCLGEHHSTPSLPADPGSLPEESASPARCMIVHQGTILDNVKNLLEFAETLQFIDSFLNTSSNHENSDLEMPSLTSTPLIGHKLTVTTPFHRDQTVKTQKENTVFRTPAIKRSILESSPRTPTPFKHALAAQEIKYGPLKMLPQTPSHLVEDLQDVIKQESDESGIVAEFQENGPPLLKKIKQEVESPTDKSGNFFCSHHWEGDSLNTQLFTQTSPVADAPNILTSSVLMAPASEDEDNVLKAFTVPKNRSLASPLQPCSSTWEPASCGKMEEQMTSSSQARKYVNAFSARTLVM
Sequence of Nuclear receptor subfamily 1 group I member 3 (Homo sapiens) (Q14994 whole entry, looked up, the tested form may be a part): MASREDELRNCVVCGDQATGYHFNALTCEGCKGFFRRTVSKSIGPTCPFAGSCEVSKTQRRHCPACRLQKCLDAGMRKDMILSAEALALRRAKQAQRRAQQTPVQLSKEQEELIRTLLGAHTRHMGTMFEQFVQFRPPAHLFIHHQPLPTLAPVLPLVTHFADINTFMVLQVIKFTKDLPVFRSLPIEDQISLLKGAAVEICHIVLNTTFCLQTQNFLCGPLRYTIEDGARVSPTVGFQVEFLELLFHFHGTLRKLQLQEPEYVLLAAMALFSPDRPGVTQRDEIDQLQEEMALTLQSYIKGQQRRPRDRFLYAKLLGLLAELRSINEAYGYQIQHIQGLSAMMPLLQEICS

COc1nccnc1CC(C)C
inactive: [1] | [2] | [3] | [4] | [5] | [6] | [7] | [8] | [9] | [10] | [11]

C=CC(=O)NC(C)(C)C
not listed: [6] | [8] | [15] | [16] | [17] | [18] | [19] | [20]
inactive: all other assays above

CC(=O)CC(=O)Nc1ccccc1C
inactive: [1] | [2] | [3] | [4] | [12] | [6] | [7] | [13] | [10] | [11]

CCCCCC1=CCCC1=O
not listed: [6] | [8] | [10] | [14] | [17] | [18] | [19] | [20]
inactive: all other assays above

CCCCC(CC)COC(=O)/C=C/c1ccc(OC)cc1 (stereo not given)
not listed: [8] | [9] | [10] | [15] | [19] | [20]
inactive: all other assays above

CCOC(=O)[C@H](O)[C@@H](O)C(=O)OCC
not listed: [6] | [10] | [15] | [17] | [20]
inactive: all other assays above

CCCCCCCC(=O)OCC
not listed: [10] | [12] | [13] | [16] | [18] | [20]
inactive: all other assays above

CC(=O)OCCc1ccccc1
inactive: [1] | [2] | [3] | [4] | [12] | [5] | [7] | [13] | [10] | [11]

C=CC(=O)OCCCCCCCCCC
not listed: [9] | [10] | [13] | [15] | [17]
inactive: all other assays above

CCCCC(CC)COS(=O)(=O)O (stereo not given)
not listed: [9] | [11] | [12] | [14] | [18] | [20]
inactive: all other assays above

O=C(C=Cc1ccccc1)OCCc1ccccc1
inactive: [1] | [2] | [3] | [12] | [7] | [19] | [8] | [18] | [14]
active: [4] 28 µM | [5] 29.4 µM

C=Cc1cccc(C)c1
inactive: [1] | [2] | [3] | [4] | [12] | [5] | [7] | [19] | [20] | [16]

CCCCOC(=O)CCC(C)=O
not listed: [6] | [8] | [9] | [10] | [15] | [17] | [19]
inactive: all other assays above

Cc1ccc(S(=O)(=O)N=C=O)cc1
inactive: [1] | [2] | [3] | [4] | [5] | [6] | [7] | [8] | [13] | [14] | [11]

C=CCCCCCCCCC=O
not listed: [9] | [11] | [15] | [16] | [19] | [20]
inactive: all other assays above

c1ccc2cnccc2c1
not listed: [11] | [12] | [14] | [15] | [16] | [18] | [19]
inactive: all other assays above

CCc1cccc(C)c1N
not listed: [9] | [10] | [12] | [15] | [19]
inactive: all other assays above

CC(=O)OCc1ccccc1
not listed: [6] | [12] | [14] | [15] | [17] | [18]
inactive: all other assays above

CCCCCCCCCCCC(C)=O
active: [1] 161 µM | [2] 178 µM | [3] 166 µM | [5] 11.6 µM
inactive: [4] | [7] | [19] | [8] | [20] | [15] | [13] | [11]

CCCCCCCCCCCCC
not listed: [6] | [12] | [17] | [18] | [19]
inactive: all other assays above

CCCCCCCCCCCC(=O)N(C)CC(=O)O
inactive: [1] | [2] | [3] | [4] | [5] | [7] | [8] | [20] | [10] | [16]
